Data published in the supplement of paper PMC10646978.
± gives the standard deviation.

Tests used:
Settings in all cases: modulator concentration 10 µM
[1] = system: RAW-Dual (murine macrophage reporter line); test: NF-kB reporter (SEAP) activity fold change vs agonist alone; higher = enhanced NF-kB activity
In short: (§1)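 Compound reached 10 μM final in each well by pin transfer, onto RAW-Dual murine macrophage reporter cells seeded at 50 000 per well in 384-well plates. After 1 hour at 37 °C, the cells were stimulated overnight with a PRR agonist. SEAP in the supernatant was read with QUANTI-Blue at 620 nm absorbance for NF-κB, and Lucia luciferase was read with QUANTI-Luc luminescence for IRF. Each signal was turned into fold change against the mean agonist-only control on the same plate, and two replicate plates were averaged with propagated errors.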

[2] = system: RAW-Dual (murine macrophage reporter line); test: IRF reporter (Lucia luciferase) activity fold change vs agonist alone; higher = enhanced IRF activity
In short: as §1

[3] = system: RAW-Dual (murine macrophage reporter line); test: viability score (confluency relative to resting cells, overnight) (fraction); higher = more viable, active = viable (0.7 or more)
In short: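 Confluency was the readout: RAW-Dual macrophages were imaged with IncuCyte after an overnight exposure to compound at 10 μM final. IncuCyte software produced two masks over all imaged wells. The viability score expresses confluency against resting cells, and both masks had to exceed 70% of resting cells for a compound to meet the cutoff.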

[4] = agonist: CpG ODN 1826 0.5 ug/mL

Structure (SMILES) | NF-kB reporter [1, 4] | NF-kB reporter ([1]; agonist: LPS 0.1 ug/mL) | NF-kB reporter ([1]; agonist: MPLA […]) | IRF reporter ([2]; agonist: 3'3'-cGAMP 10 ug/mL) | IRF reporter ([2]; agonist: LPS 0.1 ug/mL) | IRF reporter ([2]; agonist: MPLA […]) | viability score [3]
COc1cc2c(cc1OC)C1C(=O)c3ccc4c(c3OC1CO2)C=CC(C)(C)O4 (centres undefined) | 0.92 ± 0.071 | 0.99 ± 0.096 | 1.55 ± 0.14 | 0.853 ± 0.04 | 1.62 ± 0.26 | 2.12 ± 0.42 | 0.986 (active)
O=C(Cn1cnc([N+](=O)[O-])n1)Nc1cc(Oc2cccc(C(F)(F)F)c2)cc([N+](=O)[O-])c1 | 0.529 ± 0.043 | 0.806 ± 0.097 | 0.406 ± 0.043 | 0.902 ± 0.022 | 1.6 ± 0.14 | 1.51 ± 0.21 | 0.995 (active)
NC(=O)N1CCC(CC(=O)N2CCC([C@H]3c4ncc(Br)cc4CCc4cc(Cl)cc(Br)c43)CC2)CC1 | 0.342 ± 0.047 | 0.434 ± 0.12 | 0.615 ± 0.19 | 0.325 ± 0.012 | 0.889 ± 0.23 | 1.2 ± 0.17 | 0.0582 (inactive)
CC1(C)Cc2ccccc2C(=C(C#N)C#N)N1 | 1.01 ± 0.08 | 0.912 ± 0.068 | 1.06 ± 0.1 | 1.03 ± 0.041 | 1.33 ± 0.2 | 1.5 ± 0.34 | 1.01 (active)
CC(=O)N=C1NC(=O)C(=Cc2ccc(C)o2)S1 | 0.92 ± 0.088 | 0.847 ± 0.067 | 0.965 ± 0.026 | 0.817 ± 0.065 | 0.895 ± 0.082 | 0.823 ± 0.083 | 0.995 (active)
CN1CCN(C2=Nc3ccccc3Oc3ccc(Cl)cc32)CC1 [Prestw-132] | 1.08 ± 0.22 | 0.804 ± 0.09 | 0.812 ± 0.079 | 0.944 ± 0.054 | 1.08 ± 0.18 | 0.961 ± 0.18 | 1.03 (active)
C=CCc1ccc(OCCCOc2ccccc2C(C)=O)c(OC)c1 | 1.02 ± 0.072 | 1.08 ± 0.082 | 1.19 ± 0.049 | 0.66 ± 0.026 | 0.863 ± 0.052 | 1.07 ± 0.12 | 0.99 (active)
Cc1ccccc1Oc1ccc(S(=O)(=O)N2CCCC2)cc1 | 0.68 ± 0.03 | 1.02 ± 0.14 | 0.922 ± 0.061 | 0.385 ± 0.018 | 1.03 ± 0.14 | 1.22 ± 0.26 | 0.953 (active)
CCN1CCN(Cc2ccc(Nc3ncc(F)c(-c4cc(F)c5nc(C)n(C(C)C)c5c4)n3)nc2)CC1.CS(=O)(=O)O | 0.095 ± 0.023 | 0.793 ± 0.04 | 3.04 ± 0.21 | 0.29 ± 0.018 | 0.19 ± 0.035 | 0.314 ± 0.03 | 0.852 (active)
CC(C)Sc1ccc(CC(=O)NC2CCN(c3cc4c(nn3)CCCC4)CC2)cc1 | 0.556 ± 0.041 | 1.19 ± 0.11 | 1.02 ± 0.076 | 0.847 ± 0.04 | 1.26 ± 0.27 | 1.51 ± 0.47 | 0.973 (active)
CC(NC(=O)C(=O)NN=Cc1ccc(Cl)cc1Cl)c1ccccc1 (centres undefined) | 0.967 ± 0.095 | 1.16 ± 0.077 | 0.953 ± 0.084 | 1.22 ± 0.051 | 1.39 ± 0.16 | 1.14 ± 0.11 | 0.991 (active)
Cc1cc(Cl)ccc1OCC(O)CN1CC(C)OC(C)C1.Cl (centres undefined) | 0.764 ± 0.068 | 0.939 ± 0.1 | 0.934 ± 0.081 | 0.937 ± 0.043 | 1.05 ± 0.068 | 1.01 ± 0.087 | 0.977 (active)
Cc1cccc(Nc2ccccc2C(=O)O)c1C | 0.847 ± 0.063 | 0.923 ± 0.13 | 0.962 ± 0.035 | 1.03 ± 0.075 | 1.03 ± 0.092 | 0.98 ± 0.089 | 0.999 (active)
Oc1c(Cl)cc(Cl)cc1C=Nc1cc(Cl)cc(Cl)c1 | 0.734 ± 0.14 | 0.915 ± 0.076 | 0.761 ± 0.066 | 0.437 ± 0.019 | 1.05 ± 0.1 | 1.09 ± 0.14 | 0.734 (active)
CN(C)CCC(c1ccc(Cl)cc1)c1ccccn1.O=C(O)/C=C\C(=O)O (centres undefined) | 1.02 ± 0.14 | 1.08 ± 0.23 | 1.1 ± 0.13 | 0.799 ± 0.042 | 1.23 ± 0.14 | 1.11 ± 0.085 | 0.995 (active)
O=C(NC(=S)Nc1ccc2[nH]c(=O)[nH]c2c1)c1ccc(Cl)cc1 | 0.958 ± 0.082 | 1.13 ± 0.075 | 0.95 ± 0.042 | 0.94 ± 0.17 | 1.03 ± 0.043 | 0.994 ± 0.22 | 1 (active)
CNCCCC12CCC(c3ccccc31)c1ccccc12.Cl | 0.507 ± 0.083 | 1.1 ± 0.24 | 1.32 ± 0.074 | 0.542 ± 0.038 | 1.36 ± 0.34 | 2.48 ± 0.34 | 0.29 (inactive)
CC(=NOCCCl)C(C)=NOCCCl | 0.946 ± 0.078 | 1.05 ± 0.13 | 1.21 ± 0.042 | 0.909 ± 0.15 | 1.07 ± 0.045 | 1.59 ± 0.2 | 0.585 (inactive)
O=C(NCC1(O)Cc2ccccc2C1)c1cccc(Br)c1 | 1.09 ± 0.055 | 1.02 ± 0.093 | 1.03 ± 0.15 | 1.05 ± 0.069 | 1.2 ± 0.11 | 1.32 ± 0.1 | 0.677 (inactive)
CN1CCN(C2=C(Cl)C(=O)N(c3ccc(Cl)c(Cl)c3)C2=O)CC1 | 0.902 ± 0.11 | 1.01 ± 0.091 | 0.759 ± 0.045 | 0.524 ± 0.016 | 1.54 ± 0.28 | 1.24 ± 0.21 | 1.01 (active)
CN(C)CCN(Cc1ccccc1)Cc1cccc(Cl)c1 | 0.976 ± 0.057 | 0.928 ± 0.16 | 1.05 ± 0.044 | 0.838 ± 0.04 | 1.02 ± 0.048 | 0.87 ± 0.1 | 0.999 (active)
CC(=O)Oc1ccc2c(c1)c(C(C)=O)c(C)n2C | 0.859 ± 0.071 | 0.972 ± 0.1 | 0.963 ± 0.091 | 0.783 ± 0.028 | 1.13 ± 0.15 | 1.27 ± 0.25 | 1.02 (active)
N#Cc1cc(OC2CCSC2)nc2ccccc12 (centres undefined) | 1.04 ± 0.067 | 1.05 ± 0.095 | 1.18 ± 0.065 | 0.935 ± 0.071 | 0.959 ± 0.045 | 1.15 ± 0.16 | 1 (active)
Cc1ccc2[nH]c3nc(NN)nnc3c2c1 | 1.03 ± 0.079 | 0.929 ± 0.077 | 0.967 ± 0.024 | 0.913 ± 0.05 | 0.998 ± 0.077 | 0.836 ± 0.071 | 1 (active)
Cc1cc(OCC(=O)NN=Cc2ccc(O)c([N+](=O)[O-])c2)ccc1Cl | 1.03 ± 0.29 | 1.04 ± 0.092 | 1.02 ± 0.093 | 1 ± 0.041 | 1.08 ± 0.2 | 1.13 ± 0.13 | 0.998 (active)
Cc1c(Cl)cccc1Nc1ccccc1C(=O)O | 1.16 ± 0.17 | 1.14 ± 0.3 | 0.887 ± 0.052 | 0.938 ± 0.043 | 1.34 ± 0.26 | 1.13 ± 0.28 | 1 (active)
COc1ccc(Nc2nc(N3CCCC(C)C3)nc3[nH]ncc23)cc1 (centres undefined) | 0.608 ± 0.03 | 0.617 ± 0.051 | 0.768 ± 0.048 | 0.623 ± 0.045 | 0.905 ± 0.21 | 1.32 ± 0.46 | 0.264 (inactive)
